High-throughput results (PubChem BioAssay)
GIRK2 act: Activates human GIRK2-containing potassium channels | activation (% efficacy), % for hits at 37.5 µM | 34,000 tested, under 10 active | P48051 | AID 1259324 | HEK293 GIRK2/NPY4 cells, thallium flux fluorescence;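 active = primary screen hit, no activity in plain HEK293 cells, and in GIRK2-only cells above 5% efficacy rising with concentration; inactive = the rest, including fluorescent compounds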;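 note: efficacy is normalized control-subtracted fluorescence 15 s after thallium addition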
AMPAR-TARP mod: GluA2-stargazin AMPA receptor complex modulation; O88602+P19491; HEK293 GluA2+stargazin, membrane potential dye (FDSS), glutamate EC50; hits were called plate by plate, in both directions; calls only at 30 µM; actives 3.5% (n = 40,000); AID 1259245;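 active = any of four per-well response measures lying three or more SD from its plate-wide compound average, in either direction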
Target sequence (O88602 whole entry, looked up): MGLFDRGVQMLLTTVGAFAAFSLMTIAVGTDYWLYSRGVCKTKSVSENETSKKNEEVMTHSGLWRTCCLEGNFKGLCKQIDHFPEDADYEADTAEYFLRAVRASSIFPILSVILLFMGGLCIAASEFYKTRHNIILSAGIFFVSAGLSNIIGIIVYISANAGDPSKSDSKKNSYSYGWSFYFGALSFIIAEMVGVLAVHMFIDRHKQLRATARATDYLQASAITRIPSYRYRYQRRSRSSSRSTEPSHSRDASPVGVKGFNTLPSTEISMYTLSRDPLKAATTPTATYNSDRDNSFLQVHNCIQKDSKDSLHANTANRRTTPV
Target sequence (P19491 whole entry, looked up): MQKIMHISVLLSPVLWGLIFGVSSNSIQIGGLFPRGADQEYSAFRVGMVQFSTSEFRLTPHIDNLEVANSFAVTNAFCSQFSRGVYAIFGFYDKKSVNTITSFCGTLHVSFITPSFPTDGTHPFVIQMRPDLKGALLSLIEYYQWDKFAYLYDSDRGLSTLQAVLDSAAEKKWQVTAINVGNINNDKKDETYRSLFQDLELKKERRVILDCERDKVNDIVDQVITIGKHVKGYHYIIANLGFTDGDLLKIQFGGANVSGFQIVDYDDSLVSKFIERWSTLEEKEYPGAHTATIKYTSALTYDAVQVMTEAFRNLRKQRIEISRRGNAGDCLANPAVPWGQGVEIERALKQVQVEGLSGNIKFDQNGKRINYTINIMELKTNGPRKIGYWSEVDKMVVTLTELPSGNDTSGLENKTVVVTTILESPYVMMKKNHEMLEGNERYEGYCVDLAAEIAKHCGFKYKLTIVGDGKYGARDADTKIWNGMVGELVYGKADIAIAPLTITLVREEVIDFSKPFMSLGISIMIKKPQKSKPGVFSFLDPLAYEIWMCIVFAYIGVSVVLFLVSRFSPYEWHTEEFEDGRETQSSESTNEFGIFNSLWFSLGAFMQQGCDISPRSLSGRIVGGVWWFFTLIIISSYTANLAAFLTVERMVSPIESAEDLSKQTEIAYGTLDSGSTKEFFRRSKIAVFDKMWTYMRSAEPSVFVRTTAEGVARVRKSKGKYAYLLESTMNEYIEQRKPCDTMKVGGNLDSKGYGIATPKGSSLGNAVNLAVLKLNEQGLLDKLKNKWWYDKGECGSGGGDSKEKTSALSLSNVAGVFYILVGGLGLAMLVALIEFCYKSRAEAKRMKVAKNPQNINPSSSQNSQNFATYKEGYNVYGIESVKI
Active calls of the source: *; i = inactive; x = no result shown; + = active, no number; ! = not confirmed by another sample. This excerpt belongs to a sample that is enriched for hits.

SMILES | GIRK2 act | AMPAR-TARP mod
Cc1nc(-c2cccs2)c(CCC(=O)Nc2ccc3c(c2)OCO3)s1 | i | i
CN1C(=O)N(C)C2(CCN(C(=O)c3c(F)cccc3F)CC2)C1=O | i | i
CN1C(=O)Cc2cc(NC(=O)Nc3cccc(Cl)c3)ccc21 | i | +
O=C(Nc1cccc(Cl)c1)N1CCC2(CC1)NC(=O)N(Cc1ccccc1)C2=O | i | +
COc1ccc(-n2nnnc2SC(C)C(=O)Nc2ccc(C(C)C)cc2)cc1 (stereo not drawn) | x | i
Cn1nc(NC(=O)c2cccs2)c2c1NC(=O)CC2c1ccccc1 (stereo not drawn) | i | i
O=C(NNC(=O)c1ccc(=O)n(Cc2ccccc2)c1)c1ccc(Cl)cc1 | i | i
COc1ccc(F)cc1S(=O)(=O)Nc1ccc2c(c1)N(S(C)(=O)=O)CCC2 | x | i
COc1ccc(OC)c(S(=O)(=O)Nc2ccc3c(c2)CCCN3S(C)(=O)=O)c1 | x | i
COc1ccc(-n2c(SCC(=O)NCC3CCCO3)nc3c(-c4ccccc4)c[nH]c3c2=O)cc1 (stereo not drawn) | i | x
COc1ccc(Cl)cc1S(=O)(=O)Nc1cc(Cl)ccc1O | i | i
O=S(=O)(c1ccc(Oc2ccccc2Cl)cc1)N1CCCCC1 | x | i
Cc1ccc(S(=O)(=O)N2CCCc3ccc(NS(=O)(=O)c4ccc(F)cc4)cc32)cc1 | i | +
COc1ccc(C(=O)Nc2cc3c4c(c2)CCN4C(=O)CC3)cc1 | i | +
Cc1ccc(S(=O)(=O)Nc2nc(CCC(=O)NCc3ccc(F)cc3)cs2)cc1 | i | i
Cc1c(C)n2c3c(=O)n(CC(N)=O)c(=O)n(C)c3nc2n1C(C)C | i | i
O=C(C1CC1)N1CCc2ccc(NS(=O)(=O)c3ccc4c(c3)CCCC4)cc21 | i | +
CC(=O)N1CCCC1c1nc2ccccc2n1CCCOc1c(C)cccc1C (stereo not drawn) | i | +
NC(=O)CSc1nc(-c2ccccc2)c(NC(=O)CCCc2ccccc2)s1 | i | +
O=S(=O)(Nc1ccc2c(c1)N(S(=O)(=O)c1ccccc1)CCC2)c1ccc(F)cc1 | x | i
CCCC(=O)N(CCN1CCOCC1)c1nc2cc(OC)ccc2s1 | i | +
O=C(Nc1ccc(-c2cn3ccsc3n2)cc1)NC1CCCCC1 | i | +
COc1ccc(-n2ccnc(SCC(=O)Nc3c(C)cc(C)cc3C)c2=O)cc1 | x | i
COc1cc(/C=C/c2ccc3cccc(O)c3n2)ccc1O | x | +
Cc1ccnc(NC(=O)c2ccc(=O)n(Cc3cccc([N+](=O)[O-])c3)c2)c1 | i | +
SMILES | GIRK2 act | AMPAR-TARP mod
Cc1ccc(NC(=O)c2ccc(=O)n(Cc3cccc([N+](=O)[O-])c3)c2)cc1C | i | i
COc1ccc(CCC(=O)N2CCOC(c3ccc(C(F)(F)F)cc3)C2)cc1 (stereo not drawn) | i | x
Cc1ccc(C)c(S(=O)(=O)N2CCN(C(=O)c3ccco3)CC2)c1 | i | x
CC(C)n1nccc1-c1nnc(NC(=O)c2ccc(Cl)cc2Cl)o1 | i | i
O=C(Nc1ccc2cn[nH]c2c1)c1ccc2nc[nH]c2c1 | i | i
CN1C(=O)C(=C2C=C(c3ccccc3)N(Cc3ccco3)C3=C2CCCC3)C(=O)N(C)C1=O | x | +
O=C(NCc1n[nH]c(=O)c2ccccc12)c1cc(=O)c2ccccc2o1 | i | +
Cc1cc(NC(=O)C(=O)NCC(c2cccs2)N2CCOCC2)c2ccccc2n1 (stereo not drawn) | x | +
CN(C)C(CNC(=O)c1c(F)cccc1F)c1cccc2ccccc12 (stereo not drawn) | x | +
CCNc1cc(NCCNS(=O)(=O)c2ccc3ccccc3c2)nc(C)n1 | i | x
CC(C)CCN1C(=O)C(C)(C)COc2ccc(NC(=O)c3cc(=O)c4ccccc4o3)cc21 | i | +
COc1ccc2nc(NC(=O)NC34CC5CC(CC(C5)C3)C4)sc2c1 | i | i
Cc1nc(NCCNC(=O)c2ncccn2)cc(N2CCOCC2)n1 | i | +
Cn1c(=O)[nH]c(=O)c2c1nc(N1CCNCC1)n2CC(O)COc1ccc(Cl)cc1 (stereo not drawn) | x | +
O=C(c1ccccc1Oc1ccccc1)N1CCC(c2cccs2)CC1 | i | i
CCC(C)NC(=O)c1cc2cc(Br)cc(OC)c2oc1=O (stereo not drawn) | i | i
COc1cc(NC(=O)c2cc(Cl)ccc2[N+](=O)[O-])ccc1N1CCCC1=O | i | i
CC(=O)N1CC(C(=O)NC(C)CCc2ccccc2)C1 (stereo not drawn) | i | i
CCOc1ccc(NC(=O)Cc2csc(SCC(=O)c3cccs3)n2)cc1 | i | x
CCn1ccc(C(=O)Nc2nc(-c3ccc(Cl)s3)cs2)n1 | i | x
Cc1c(Cl)cccc1NC(=O)Cn1c(=O)c(CNc2ccccc2)cc2cc3c(cc21)OCCO3 | i | +
O=C(CSc1ncccc1C(=O)O)c1ccc(F)cc1 | i | i
O=S(=O)(NCC(O)c1ccc(C(F)(F)F)cc1)c1ccccc1Cl (stereo not drawn) | i | i
Cc1ccc(NC(=O)Cc2csc(SCC(=O)c3ccc(F)cc3)n2)cc1F | i | x
COc1cc(C)ccc1OCC(=O)N1CCN(c2ccc3nncn3n2)CC1 | i | i
SMILES | GIRK2 act | AMPAR-TARP mod
CCn1c(C)cc(O)c(C(c2ccc(O)c(OC)c2)c2c(O)cc(C)n(CC)c2=O)c1=O | i | i
CSc1cccc(NC(=O)N2CCN(c3cc(-n4cccn4)nc(C)n3)CC2)c1 | i | i
Cc1ccc(OCCCCn2c(CNC(=O)c3ccco3)nc3ccccc32)cc1 | i | x
Cc1cccc(Nc2ccc(N3CCN(C(=O)C(C)(C)C)CC3)nn2)n1 | i | x
COC(=O)Cc1c(C)c2ccc(OCC(=O)c3ccc(F)cc3)cc2oc1=O | x | +
Cn1c(-c2cccs2)nn(CCNS(=O)(=O)c2ccccc2Cl)c1=O | i | i
Cc1cccnc1NC(=O)c1ccc(=O)n(Cc2cccc([N+](=O)[O-])c2)c1 | i | +
Cc1c(Cl)ccc2sc(N(CCCN(C)C)C(=O)c3ccn(C)n3)nc12 | i | i
CCOC(=O)CN1C(=O)CN(C(=O)c2ccccc2)C1=S | x | +
Cc1nn(C(C)(C)C)c(OC(=O)CC2CCCCC2)c1S(=O)(=O)c1ccccc1 | x | i
C=CCNC(=O)Nc1nc(C(=O)OCC)cs1 | i | i
CC(=O)c1ccc(NC(=O)c2cccc(S(=O)(=O)C(C)C)c2)cc1 | i | i
Cc1nnsc1C(=O)N1CCC(CNC(=O)c2c(-c3ccccc3Cl)noc2C)CC1 | i | i
Cc1ccc(-c2nnc(CN3CCC(Cc4ccccc4)CC3)o2)cc1 | i | +!
COc1cccc(-c2nnc3ccc(OCCNC(=O)Cc4ccc(F)cc4)nn23)c1 | i | i
CCOc1ccc(OCCNC(=O)c2cc3cccc(OCC)c3oc2=O)cc1 | i | i
Cn1c(=O)c2c(SCC(=O)NCCc3ccccc3)ccnc2n(C)c1=O | i | i
O=C(Nc1ccc2c(c1)CN(C(=O)c1cccs1)CC2)c1cnccn1 | i | +
CCNC(=O)c1csc(-c2cnccn2)n1 | i | i
O=C(NCC1CCN(Cc2ccccc2)CC1)C(=O)Nc1ccc2c(c1)OCCO2 | i | i
